Reference: paper PMC10668032, “Altered binding affinity of SIX1-Q177R correlates with enhanced WNT5A and WNT pathway effector expression in Wilms tumor”
Whole data set: some 33,000 sequences, median “e-score” near -0.053, cut for the highest 2% near 0.38. Shown is part of a subset that was picked to be rich in the highest values.

target: T1, SIX1 homeodomain (reference allele) (human, UniProt Q15475 108-198); assay: universal protein binding microarray; Universal all-10-mer PBM (8x60K, AMADID 030236), 300 nM GST-tagged protein, Alexa Fluor 488 anti-GST; buffer, salt, pH and temperature not stated (as in Berger); high values mean tight binding; settings: protein: ivt; tags: N-terminal GST; dsDNA, one strand shown
T1 sequence: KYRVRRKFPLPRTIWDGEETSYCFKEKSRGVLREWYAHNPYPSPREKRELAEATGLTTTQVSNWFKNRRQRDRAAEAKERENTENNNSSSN
Procedure, shortened: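 Binding of GST-tagged homeodomains is given as 8-mer E-scores from the Universal PBM Analysis Suite. The proteins were produced by in vitro transcription/translation, quantified by anti-GST western blot against a recombinant GST standard curve, and applied in duplicate at 300 nM final concentration to universal 'all 10-mer' protein binding microarrays (8×60K format).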

Row | Sequence | binding signal
1 | ATCGCCTC | 0.216 ± 0.0033 E-score
2 | CGGATAAG | 0.187 ± 0.0213 E-score
3 | GGATTACC | 0.271 ± 0.0437 E-score
4 | CGAGATCG | 0.207 ± 0.0304 E-score
5 | AATTATAC | 0.165 ± 0.066 E-score
6 | GGATAGAC | 0.151 ± 0.00296 E-score
7 | AATACGGT | 0.231 ± 0.00828 E-score
8 | CGATACGA | 0.39752 ± 0.00029 E-score
9 | CCCGCGAG | 0.206 ± 0.0166 E-score
10 | ATATATGA | 0.233 ± 0.0893 E-score
11 | GACCTATC | 0.269 ± 0.00861 E-score
12 | GTTCGATA | 0.324 ± 0.0131 E-score
13 | ATCACTTG | 0.29 ± 0.0319 E-score
14 | CGAGGGTA | 0.159 ± 0.0143 E-score
15 | GTATTGAA | 0.213 ± 0.0401 E-score
16 | TCAGCTCA | 0.162 ± 0.0286 E-score
17 | ATCGTCAC | 0.279 ± 0.00711 E-score
18 | ATATACTC | 0.354 ± 0.0664 E-score
19 | CAGCTATA | 0.172 ± 0.0266 E-score
20 | GATTACGC | 0.225 ± 0.0112 E-score
21 | CGATCCGA | 0.396 ± 0.0357 E-score
22 | GGATCCTA | 0.377 ± 0.0205 E-score
23 | AGAACATA | 0.152 ± 0.0261 E-score
24 | CAGGTGTA | 0.272 ± 0.00711 E-score
25 | AACACCCC | 0.268 ± 0.0366 E-score

Row | Sequence | binding signal
26 | ATACTAGG | 0.275 ± 0.02 E-score
27 | CGATCCTC | 0.333 ± 0.00326 E-score
28 | CCCACTGA | 0.191 ± 0.0775 E-score
29 | CCGGGTGA | 0.201 ± 0.0475 E-score
30 | AATACCAC | 0.33 ± 0.0283 E-score
31 | GCTGATAC | 0.459 ± 0.00926 E-score
32 | AATGATCG | 0.152 ± 0.117 E-score
33 | TCATATCA | 0.418 ± 0.0507 E-score
34 | GGATCACA | 0.4356 ± 0.00108 E-score
35 | ATACCCGC | 0.3787 ± 0.00251 E-score
36 | AAATCCGG | 0.244 ± 0.0271 E-score
37 | ATCACGAC | 0.18 ± 0.0119 E-score
38 | GTCTAGTA | 0.158 ± 0.0279 E-score
39 | ACGATCTC | 0.189 ± 0.0362 E-score
40 | GCTTGATA | 0.351 ± 0.0581 E-score
41 | ATTATCAG | 0.168 ± 0.0386 E-score
42 | CGGGATCC | 0.393 ± 0.0513 E-score
43 | CGATCACG | 0.251 ± 0.0416 E-score
44 | AGGGGATA | 0.425 ± 0.000834 E-score
45 | ATCGAGAC | 0.217 ± 0.013 E-score
46 | GAGGTGTA | 0.233 ± 0.0426 E-score
47 | ATATCTAC | 0.387 ± 0.0445 E-score
48 | CGGGTGTA | 0.265 ± 0.0586 E-score
49 | TACGTGGA | 0.195 ± 0.113 E-score
50 | AAATGATA | 0.415 ± 0.0488 E-score

Row | Sequence | binding signal
51 | TACGCATA | 0.197 ± 0.0197 E-score
52 | AATGGATC | 0.35 ± 0.00509 E-score
53 | TACACGGA | 0.173 ± 0.0418 E-score
54 | AGATACAA | 0.168 ± 0.0186 E-score
55 | CGCGACAC | 0.254 ± 0.0327 E-score
56 | GAGTATCA | 0.47 ± 0.0248 E-score
57 | GGATTATA | 0.362 ± 0.0571 E-score
58 | AACGACAC | 0.276 ± 0.0085 E-score
59 | AGTGATAG | 0.32 ± 0.0815 E-score
60 | AGTGTCAA | 0.168 ± 0.0652 E-score
61 | AGATCCTA | 0.2149 ± 0.00162 E-score
62 | CTTATATC | 0.292 ± 0.0136 E-score
63 | ATCAGCCC | 0.308 ± 0.0315 E-score
64 | CTCTACAC | 0.163 ± 0.00511 E-score
65 | ATAACATC | 0.165 ± 0.0558 E-score
66 | CGAAGATA | 0.325 ± 0.0496 E-score
67 | AATACGGC | 0.252 ± 0.0178 E-score
68 | CGGATGCC | 0.214 ± 0.0396 E-score
69 | AAGATCGC | 0.211 ± 0.00754 E-score
70 | CATATCCG | 0.426 ± 0.0135 E-score
71 | AAGTATCC | 0.388 ± 0.0363 E-score
72 | CCCGATCA | 0.347 ± 0.0408 E-score
73 | ACACCTCT | 0.239 ± 0.0609 E-score
74 | CAAGGATA | 0.342 ± 0.00822 E-score
75 | AGACCCCG | 0.23 ± 0.085 E-score

Row | Sequence | binding signal
76 | ATAGACAC | 0.285 ± 0.0262 E-score
77 | ATTATATC | 0.329 ± 0.0838 E-score
78 | GCGTTAGA | 0.197 ± 0.00519 E-score
79 | ATTCAATA | 0.161 ± 0.0419 E-score
80 | GACCGATC | 0.246 ± 0.028 E-score
81 | CTTACACC | 0.203 ± 0.0268 E-score
82 | TACTGATA | 0.418 ± 0.0125 E-score
83 | CTAGATGC | 0.153 ± 0.0669 E-score
84 | CCGATCCC | 0.412 ± 0.0499 E-score
85 | TATCCCAA | 0.329 ± 0.0116 E-score
86 | GGGGTCAA | 0.151 ± 0.00175 E-score
87 | CGTCGATC | 0.157 ± 0.105 E-score
88 | ATATGGAT | 0.371 ± 0.00838 E-score
89 | GGATACGA | 0.36 ± 0.00395 E-score
90 | TATCACGA | 0.373 ± 0.0201 E-score
91 | ATCGAGCG | 0.156 ± 0.0113 E-score
92 | CTCGGATA | 0.375 ± 0.00642 E-score
93 | CAGTATAG | 0.178 ± 0.0386 E-score
94 | ATCACCCG | 0.397 ± 0.0282 E-score
95 | ATATCTTC | 0.365 ± 0.0612 E-score
96 | GTATATGA | 0.225 ± 0.0139 E-score
97 | CGTATCAC | 0.484 ± 0.00135 E-score
98 | ATCTCAGG | 0.164 ± 0.0156 E-score
99 | AGTGTACC | 0.16 ± 0.0592 E-score
100 | AATACTCA | 0.255 ± 0.0524 E-score

Row | Sequence | binding signal
101 | TACAGGTA | 0.244 ± 0.0285 E-score
102 | CAGCGATA | 0.359 ± 0.0421 E-score
103 | TATCCGGA | 0.3912 ± 0.000898 E-score
104 | GATCGGGC | 0.296 ± 0.015 E-score
105 | ATCCCGAC | 0.238 ± 0.0448 E-score
106 | GGTATATA | 0.384 ± 0.0217 E-score
107 | CAGATATC | 0.456 ± 0.0169 E-score
108 | CCCATCCC | 0.154 ± 0.0727 E-score
109 | CATCTCAG | 0.227 ± 0.014 E-score
110 | ATCAAGCG | 0.228 ± 0.0527 E-score
111 | ATCCTGTC | 0.228 ± 0.0128 E-score
112 | AGATATGC | 0.353 ± 0.0369 E-score
113 | AACAGTAT | 0.196 ± 0.107 E-score
114 | ATATCTCA | 0.391 ± 0.0526 E-score
115 | CGTGTCAG | 0.202 ± 0.0504 E-score
116 | CCGTATTA | 0.322 ± 0.00404 E-score
117 | AGGGTATC | 0.4907 ± 0.00122 E-score
118 | ACCGGAGA | 0.201 ± 0.00786 E-score
119 | AGTATACG | 0.26 ± 0.0621 E-score
120 | AGGATAAC | 0.211 ± 0.00987 E-score
121 | CCGGAGAC | 0.184 ± 0.00939 E-score
122 | GTATCCTA | 0.409 ± 0.00666 E-score
123 | GAGATCTA | 0.172 ± 0.0177 E-score
124 | CATTGCGG | 0.222 ± 0.028 E-score
125 | CAGACACC | 0.291 ± 0.0577 E-score

Row | Sequence | binding signal
126 | AGAATGAT | 0.216 ± 0.0443 E-score
127 | AATATGCC | 0.16 ± 0.0322 E-score
128 | ATAGAATA | 0.162 ± 0.00811 E-score
129 | GATATATC | 0.441 ± 0.0284 E-score
130 | ATGATCTG | 0.355 ± 0.0221 E-score
131 | ATATACGG | 0.305 ± 0.00579 E-score
132 | CCCCGATA | 0.347 ± 0.00347 E-score
133 | GATCTGAC | 0.238 ± 0.00706 E-score
134 | AATGTATA | 0.259 ± 0.0211 E-score
135 | ATCGGACA | 0.237 ± 0.0182 E-score
136 | CCGATGCG | 0.215 ± 0.071 E-score
137 | GGATGACC | 0.205 ± 0.0281 E-score
138 | ACACCCCC | 0.3856 ± 0.00209 E-score
139 | AATACCTC | 0.331 ± 0.0598 E-score
140 | CAGGATCG | 0.297 ± 0.0493 E-score
141 | ACCATCCG | 0.23 ± 0.0704 E-score
142 | ATACCAAA | 0.317 ± 0.0247 E-score
143 | ATCGCCCC | 0.253 ± 0.0184 E-score
144 | AGACACCC | 0.335 ± 0.0199 E-score
145 | CAGTATGA | 0.151 ± 0.0873 E-score
146 | ATAATACA | 0.302 ± 0.0417 E-score
147 | ACCCGGAG | 0.194 ± 0.0529 E-score
148 | TGAAACCA | 0.163 ± 0.0347 E-score
149 | ATACCCAT | 0.393 ± 0.00746 E-score
150 | CTCGATAC | 0.41 ± 0.0184 E-score

Row | Sequence | binding signal
151 | TATCTAAA | 0.301 ± 0.0245 E-score
152 | AGCCGATC | 0.329 ± 0.0103 E-score
153 | CGGACACC | 0.3658 ± 0.00136 E-score
154 | AAGTATCG | 0.369 ± 0.0877 E-score
155 | ATCAGACC | 0.201 ± 0.00705 E-score
156 | ACCGCGCG | 0.175 ± 0.0242 E-score
157 | CGTGTCAC | 0.1957 ± 0.000728 E-score
158 | ATATAGCC | 0.25 ± 0.032 E-score
159 | CGCTATCA | 0.34 ± 0.0391 E-score
160 | ATTTGATA | 0.397 ± 0.0881 E-score
161 | ACTGCTAT | 0.177 ± 0.0391 E-score
162 | AGATCAAT | 0.3827 ± 0.00302 E-score
163 | GCCGATCA | 0.229 ± 0.0129 E-score
164 | GGAGGATA | 0.387 ± 0.0115 E-score
165 | ATACATAG | 0.177 ± 0.0401 E-score
166 | CGGTGATA | 0.4094 ± 0.00389 E-score
167 | GAGAGATC | 0.286 ± 0.00645 E-score
168 | ATCTATTC | 0.24 ± 0.00333 E-score
169 | ACAGGTAT | 0.312 ± 0.0224 E-score
170 | GATCTATA | 0.298 ± 0.0183 E-score
171 | ATCTCAAG | 0.215 ± 0.0235 E-score
172 | CATCCTGA | 0.169 ± 0.0388 E-score
